# G9a inh = G9a (human) methyltransferase inhibition; Q96KQ7; G9a H3K9 monomethylation, AlphaScreen, 2 h; Potency, µM (highest dose often 102 µM), inactives show at the top dose activity, negative = inhibition, actives largely listed as inhibitors; 350,000 tested, 8.8% active; AID 504332; also: potency is read from the fitted curve at half-maximal effect; % is scaled to controls: 0 for no effect and ±100 for the full control effect; nearly all actives have a fitted effect of over 75% in size
#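 Enzyme 20 nM + cpd, 15 min RT; add b-H3K9 pep 500 nM / SAM 20 uM; 2 h RT; anti-H3K9me1 Ab 0.5 ug/mL + SA donor / anti-rabbit acceptor beads 20 ug/mL each, 10 min; AlphaScreen read.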
# L3MBTL1 inh = inhibitors of human L3MBTL1; AlphaScreen L3MBTL1–H3K9me1 peptide binding; Q9Y468; Potency, µM (top dose mostly 57.1 µM), for the others: at the top dose activity, negative = inhibition, actives largely listed as inhibitors; AID 485360; 230,000 tested, 0.66% active; also: potency is read from the fitted curve at half-maximal effect; % is scaled to controls: 0 for no effect and ±100 for the full control effect; nearly all actives have a fitted effect of over 60% in size
#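 L3MBTL1 (50 nM) pre-complexed 30 min with biotinylated H3(1-15)K9me1 peptide (75 nM), then compounds added for 30 min at room temperature; AlphaScreen streptavidin donor/nickel chelate acceptor beads (10 ug/mL final) read after 30 min dark incubation.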
# BAZ2B block = blocks human BAZ2B. AlphaScreen BAZ2B-H3K14Ac peptide displacement. Potency, µM (doses to about 114 µM), for inactives: at the top dose activity change, negative = inhibition, hits mostly inhibitors. 360,000 tested, 4.4% active. AID 504333; also: potency is read from the fitted curve at half-maximal effect; % is scaled to controls: 0 for no effect and ±100 for the full control effect; nearly all actives have a fitted effect of over 60% in size
#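 BAZ2B 50 nM plus b-H3(5-23)K14Ac 50 nM, PBS pH 7.4/0.01% Tween-20, 30 min RT; compound added (max 110 uM), 30 min RT; streptavidin donor/Ni-chelate acceptor beads 10 ug/mL final, 20 min dark; AlphaScreen read.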
# HP1b chromo inh = blocks HP1-beta chromodomain binding to methylated histone tails. P83916. AlphaScreen HP1-beta / biotin-H3K9me3 peptide binding. Potency, µM (doses to about 114 µM), for inactives: top-dose activity change, negative = inhibition, most hits filed as inhibitors. AID 540317. 390,000 tested, 0.56% active; also: potency is read from the fitted curve at half-maximal effect; nearly all actives have a fitted effect of over 70% in size
# Target sequence (P83916 whole entry, looked up): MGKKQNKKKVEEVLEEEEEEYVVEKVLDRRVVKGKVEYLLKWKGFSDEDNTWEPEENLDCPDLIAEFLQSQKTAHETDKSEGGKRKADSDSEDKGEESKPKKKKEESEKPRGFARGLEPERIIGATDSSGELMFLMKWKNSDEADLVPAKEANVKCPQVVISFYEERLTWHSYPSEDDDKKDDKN
#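 Compound inhibition of the preformed complex between 50 nM HP1-beta and 50 nM biotinylated H3K9me3 peptide was read by AlphaScreen. Buffer was PBS pH 7.4 with 0.01% Tween-20. Incubations ran 30 min at room temperature, with 10 ug/mL donor/acceptor beads.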
# JMJD2A Tudor inh = blocks the human JMJD2A Tudor domain. O75164. AlphaScreen JMJD2A-Tudor / H3K4me3 peptide binding. Potency, µM (doses to about 114 µM), for inactives: top-dose activity change, negative = inhibition, usual class: inhibitors. 390,000 tested, 4.4% active. AID 504339; also: potency is read from the fitted curve at half-maximal effect; % is scaled to controls: 0 for no effect and ±100 for the full control effect; nearly all actives have a fitted effect of over 50% in size
# PI5P4K alpha inh = blocks human PI5P4K alpha kinase activity; 330,000 tested, 1.2% active; PI5P4Kalpha enzyme, ADP-Glo luminescence, 60 min; stronger effect = lower value; max response, %; AID 652105; active = max response of -50% or lower; inconclusive = between -30% and -50%; inactive = -30% or higher; also: value at the top dose of about 77 µM; % is scaled to controls: 0 for no effect and ±100 for the full control effect
# Target sequence (P48426 whole entry, looked up): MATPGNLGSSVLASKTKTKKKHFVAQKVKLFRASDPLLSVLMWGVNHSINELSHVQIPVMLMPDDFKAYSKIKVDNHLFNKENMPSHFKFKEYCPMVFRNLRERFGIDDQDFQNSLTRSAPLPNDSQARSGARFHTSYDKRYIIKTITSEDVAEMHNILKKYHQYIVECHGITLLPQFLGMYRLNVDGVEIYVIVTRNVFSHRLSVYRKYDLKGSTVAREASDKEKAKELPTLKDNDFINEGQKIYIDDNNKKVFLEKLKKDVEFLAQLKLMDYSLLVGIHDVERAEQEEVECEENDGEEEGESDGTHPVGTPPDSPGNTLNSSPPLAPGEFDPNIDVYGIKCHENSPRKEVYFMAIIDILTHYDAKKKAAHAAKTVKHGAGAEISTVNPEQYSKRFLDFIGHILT
#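 qHTS, 1536-well: enzyme/substrate mix, compound by pin tool, 5 microM ATP final; RT 60 min; ADP-Glo reagents 1 (45 min) then 2 (30 min); luminescence.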
# * = called active by the depositor; ? = inconclusive; / = not tested or not shown; [ ] = remark or other dose. The list is not random: actives were taken first. Their share in the collection is about 11%. Unless noted, calls follow the shape of the dose curve; as a rule, active = well fitted inhibition curve with a large enough effect; inconclusive = small, poorly fitted or top-dose-only effect; inactive = no such curve, though single readings can be large or run the other way.
SMILES,G9a inh,L3MBTL1 inh,BAZ2B block,HP1b chromo inh,JMJD2A Tudor inh,PI5P4K alpha inh
Cn1c(CSCc2ccccc2)nnc1SCC(=O)Nc1ccc(C(=O)O)cc1,/,14.5%,0.1%,28.8%,-15.2%,-73.0*
NS(=O)(=O)c1ccc(NCC2COc3ccccc3O2)c([N+](=O)[O-])c1 (configuration not stated),50.1µM*,-15.4%,-35.1%,-20.9%,-31.9%,-2.9
COc1ccc(C(=O)CN2C(=O)N(c3ccc(C(C)=O)cc3)S(=O)(=O)c3ccccc32)cc1,-5.2%[59 µM],/,-16.4%,0.6%,-17.3%,/
CCOC(=O)CC1C(=O)NCCN1c1nc2c(C)cccn2c(=O)c1/C=C1\SC(=S)N(CC(C)C)C1=O (configuration not stated),-31.6%,-1.8%,-4.4%,/,/,/
C[C@H]1CCC/C=C/[C@@H]2C[C@H](O)C[C@H]2[C@H](O)[C@H](S(=O)c2ccc(O)cc2)CC(=O)O1 (some centres not stated),/,/,/,?,39.8µM*,-19.8
CCOC(=O)C1CCCN(CCC(=O)Nc2ccc(OC)cc2OC)C1 (configuration not stated),1.7%[59 µM],/,-0.7%,22.1%,2.0%,/
COCCCN1C2=C(C(=O)CC(C)(C)C2)C(c2ccc(OC)c(OC)c2)C2=C1CC(C)(C)CC2=O,70.8µM*,-0.7%,-16.8%,23.4%,-11.3%,-0.2
O=C(COc1ccccc1)NCC(=O)Nc1ccc(S(=O)(=O)NCc2ccco2)cc1,?,/,-6.2%,23.3%,-21.0%,?
O=C(NCc1ccccc1Cl)C(=O)NCC(c1cccs1)S(=O)(=O)c1cccs1 (configuration not stated),-4.2%[59 µM],/,-1.6%,26.4%,-4.9%,/
CCN(CC)S(=O)(=O)c1nnc(NC(=O)COc2cccc(C)c2)s1,-40.7%[59 µM],/,?,18.3%,-27.6%,/
COc1ccc(NC(=O)C/C(C)=N/NC(=O)c2ccco2)c([N+](=O)[O-])c1,44.7µM*,/,-10.4%,15.8%,-14.3%,2.9
Cc1cc2c(s1)c1cnn(Cc3cc(F)cc(F)c3F)c(=O)c1n2C,/,/,/,/,-13.0%,/
O=C(NCc1ccco1)C1Cc2ccccc2CN1S(=O)(=O)c1ccccc1F (configuration not stated),/,/,/,?,39.8µM*,-61.5*
Cc1cc(C)n2c(SCC(=O)Nc3ccc(F)cc3)nnc2n1,11.2µM*,-6.7%,-2.1%,?,-2.4%,-9.0
CC1(C)Cc2c(sc3c2c(=N)n(Cc2ccco2)c(=O)n3Cc2ccccc2)CO1,?,/,79.4µM*,-7.0%,-7.5%[11.4 µM],-5.0
COc1cc(C(=O)NCCc2sc(-c3ccc(C)cc3)nc2C)cc(OC)c1OC,18.6%[59 µM],/,1.9%,5.2%[57 µM],-4.8%,/
CN(C)c1ccc(-c2cncnc2-n2ccnc2)cc1,-9.4%[0.501 µM],/,/,/,/,/
CCOc1c(Br)cc(C2CC(=O)Nc3cc4c(cc32)OCO4)cc1OC (configuration not stated),?,/,-35.6%,9.9%,?,/
CC1Cn2c(C(=O)NCc3cccc(Br)c3)cc3cccc(c32)S1 (configuration not stated),28.7%[59 µM],/,12.5%,75.6%,34.1%,/
COc1ccc(C)cc1NC(=O)Cn1cc(S(=O)(=O)Cc2ccccc2Cl)c2ccccc21,-24.8%[59 µM],/,-10.0%,6.1%,-16.2%,/
CCCCSc1nc2sc3c(c2c(=O)n1-c1ccccc1C)CC(C)(C)OC3,-37.6%[59 µM],/,-13.0%,20.1%,-4.2%,/
O=C(Nc1cccnc1)c1ccc(NS(=O)(=O)c2cc([N+](=O)[O-])ccc2Cl)cc1,50.1µM*,-25.5%,79.4µM*,20.2%,-17.1%,?
CCC(C)(C)C1CCC(=NNc2nc3ccccc3[nH]2)CC1 (configuration not stated),?,-20.0%,?,17.9%,-35.5%,0.6
S=C1NC2=C(CCC/C2=C\c2ccccc2)C(c2ccccc2)N1 (configuration not stated),8.91µM*,-12.9%,?,1.4%,?,-22.0
COc1cc(N/N=C(\C)c2ccc(N)cc2)nc(-c2ccccc2)n1,44.7µM*,?,31.6µM*,2.9%,-34.0%,18.1
SMILES,G9a inh,L3MBTL1 inh,BAZ2B block,HP1b chromo inh,JMJD2A Tudor inh,PI5P4K alpha inh
Brc1ccc([C@H]2CN3CCSC3=N2)cc1,?,/,/,?,6.31µM*,-3.6
O=C(Cn1cc(C(F)(F)F)ccc1=O)Nc1ccc(N2CCOCC2)cc1,5.6%,8.9%,-10.4%,16.8%,5.5%,-7.4
NS(=O)(=O)c1ccc(N=Nc2c(O)ccc3ccccc23)cc1,35.5µM*,-19.0%,?,-11.7%,-28.5%,-26.8
O=C1C=C(N2CCOCC2)c2ccccc2C1=O,?,-7.1%[2.29 µM],-38.4%,-2.3%,-15.2%,-7.8
COc1cc(C2C3=C(CC(C)(C)CC3=O)N(C)C3=C2C(=O)CC(C)(C)C3)cc(Br)c1O,70.8µM*,1.0%,12.2%,49.2%,-9.6%,-3.1
NC(=O)c1cc(S(=O)(=O)NCC2CCC(C(=O)Nc3cccc(Cl)c3)CC2)cs1 (configuration not stated),6.4%[59 µM],/,-1.6%,10.9%,-8.4%,/
CCN(CC)CCCN(C(=O)c1ccccc1C)c1nc(-c2ccc(OC)cc2)cs1,-36.4%[0.501 µM],6.2%[2.29 µM],50.1µM*,-9.5%,44.7µM*,-8.1
Cc1c(S(=O)(=O)c2ccccn2)c(N)n(Cc2ccccc2)c1C,14.1µM*,-20.0%,-35.2%,4.7%,?,-2.6
O=C(Nc1ccc(-c2cn3c(n2)SCC3)cc1)c1ccco1,28.2µM*,-3.8%,-30.0%,-2.3%,-15.2%,?
O=C(NC(NC(=S)Nc1ccccc1C(=O)O)C(Cl)(Cl)Cl)c1ccccc1 (configuration not stated),25.1µM*,-16.1%,?,?,50.1µM*,-58.2*
COC(=O)C1=C(C)N(CCCC(=O)O)C(=O)NC1c1ccc(C(F)(F)F)cc1 (configuration not stated),-42.2%,3.5%,-30.8%,29.1%,-2.8%,-81.4*
CN(C)CCN(C(=O)c1ccc2c(c1)OCCO2)c1nc2cc3c(cc2s1)OCO3,/,/,?,-25.0%,?,-1.5
COc1ccc(CCNC(=O)CN2CCCc3ccccc32)cc1OC,56.2µM*,-3.5%,-44.7%,12.6%,-24.3%,-0.1
COc1ccc(S(=O)(=O)N2CCN(Cc3cccc(OC)c3OC)CC2)cc1,-0.1%[0.501 µM],-7.0%[2.29 µM],-11.3%,21.4%,-8.8%,3.5
CC(C)(C)c1ccc(OCC(=O)NNC(=S)NC(=O)c2ccco2)c(Br)c1,28.2µM*,/,-25.4%,?,?,-0.4
Nc1ccc(-n2cc(-c3ccccc3)[nH]c2=S)cc1,7.94µM*,/,-34.4%,-4.3%,?,-23.5
N[C@H](C(=O)O)c1ccc(C(=O)O)cc1,34.0%[59 µM],/,/,/,/,/
COCc1nnc(NC(=O)C2CC(=O)N(CCc3ccc(F)cc3)C2)s1 (configuration not stated),39.8µM*,/,?,-29.0%,-7.7%,-20.6
CC(OC(=O)c1cccc(-n2cnnn2)c1)C(=O)Nc1ccc(N(C)C)cc1 (configuration not stated),7.08µM*,-4.4%,-5.4%,27.9%,-11.7%,-7.3
COc1ccc(-c2nnc(SCc3cc(=O)c4cc(C)cc(C)c4[nH]3)n2C)cc1,-0.1%[59 µM],/,4.7%,13.8%[57 µM],-14.0%,/

# From PubChem BioAssay
